Consider 26 compounds from PubChem BioAssay (EPA / NIEHS).

Read-out in assay [1]: Interleukin 2 (IL2), IL2 (gene 3558)
In words: BSK_BT_xIL2: BioMAP Diversity Plus: BT Assay for Interleukin 2 (IL2) Biomarker Activity (AID 2284245). Conditions: primary human B cells with PBMC. The gist of the method: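 Readout: supernatant IL-2 via Luminex xMAP after 24 h chemical dosing of a B cell/PBMC primary human co-culture. DMSO serves as negative control and baseline; increases in signal were fitted.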

Read-out in assay [2]: Basic fibroblast growth factor (bFGF), FGF2 (gene 2247)
Briefly: BSK_MyoF_bFGF: BioMAP Diversity Plus: MyoF Assay for Basic fibroblast growth factor (bFGF) Biomarker Activity (AID 2284246). Conditions: primary human lung fibroblasts. In a few lines: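 Primary human lung fibroblast culture, 24 h compound exposure; ELISA read-out of bFGF. Positive-direction fit vs DMSO baseline. Cytotoxicity: SRB stain (0.1% SRB, 10% TCA fixation, 560 nm) in parallel wells.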

Read-out in assay [3]: Collagen IV, COL4A1 (gene 1282)
In words: BSK_MyoF_CollagenIV: BioMAP Diversity Plus: MyoF Assay for Collagen IV Biomarker Activity (AID 2284247). Conditions: primary human lung fibroblasts. In a few lines: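 ELISA read-out of Collagen IV in lung fibroblast cultures, 24 h post-dosing; gain of signal relative to DMSO vehicle baseline defines activity.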

Read-out in assay [4]: Plasminogen activator inhibitor-1 (PAI1), SERPINE1 (gene 5054)
Briefly: BSK_MyoF_PAI1: BioMAP Diversity Plus: MyoF Assay for Plasminogen activator inhibitor-1 (PAI1) Biomarker Activity (AID 2284256).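 On outcome: PAI-1 protein level measured by ELISA in fibroblast cultures; PAI-1 read 24 h after compound addition.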 Conditions: primary human lung fibroblasts. In a few lines:
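ELISA read-out of PAI-1 from primary human lung fibroblast cultures 24 h after dosing; gain-of-signal fit versus DMSO control.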

Read-out in assay [5]: Interleukin-8 (IL8), CXCL8 (gene 3576)
In words: BSK_MyoF_IL8: BioMAP Diversity Plus: MyoF Assay for Interleukin-8 (IL8) Biomarker Activity (AID 2284261). Conditions: primary human lung fibroblasts. In a few lines:
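ELISA read-out of IL-8 from primary human lung fibroblasts, 24 h post-dose; positive-direction curve fitting relative to DMSO vehicle baseline.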

SMILES strings stand for the structures. Values joined by “and” are separate entries in the source; they are usually repeats but may differ in a detail not shown here. Equal entries are not always repeated. The source holds several records for some structures; these can differ, active in one and inactive in another. Active and inactive are the calls of the source. How the source made its calls: active means hit-call score of the fitted dose curve at least 0.9, where 1 is the maximum; inactive means score below 0.9.

As usually defined, the AC50 is the concentration giving half of the maximal activity seen. For the compound `CCOC(=O)CCN(SN(C)C(=O)Oc1cccc2c1OC(C)(C)C2)C(C)C`, the AC50 in assay [1] was 36.3 µM (active). The result in assay [2], in assay [3], in assay [4] and in assay [5] was inactive.

In the case of `Nc1ccc(N)cc1`, the result in assay [1], in assay [2], in assay [3], in assay [4] and in assay [5] was inactive.

Consider `C=CC(Cl)CCl` (stereo unspecified), for which the outcome in assay [1], in assay [2] and in assay [5] was inactive. For the same compound, the AC50 was 0.0311 µM (active) in assay [3] and 0.806 µM (active) in assay [4].

With `O=S(=O)(C(Cl)(Cl)Cl)C(Cl)(Cl)Cl`, the AC50 was 4.48 µM (active) in assay [1], 3.71 µM (active) in assay [2], 2.53 µM (active) in assay [3] and 3.03 µM (active) in assay [4]. Moreover, the result in assay [5] was inactive.

On to `[Cl][Sn]([c]1ccccc1)([c]1ccccc1)[c]1ccccc1`, for which the AC50 in assay [1] was 0.395 µM (active); in assay [2] it was 0.324 µM (active); in assay [3] it was 0.286 µM (active); in assay [4], 0.169 µM (active). Moreover, the result in assay [5] was inactive.

Turning to `Cc1cc(Cl)ccc1N`, the result in assay [1], in assay [2], in assay [3], in assay [4] and in assay [5] was inactive.

Regarding `COCC(=O)N(c1c(C)cccc1C)[C@H](C)C(=O)OC`, the result in assay [1], in assay [2], in assay [3], in assay [4] and in assay [5] was inactive.

In the case of `Cc1cccc(OP(=O)(Oc2cccc(C)c2)Oc2cccc(C)c2)c1`, the result in assay [1], in assay [2] and in assay [5] was inactive. Moreover, the values for the AC50 in assay [3] and in assay [4] were 0.0382 µM (active) and 0.016 µM (active), respectively.

On to `Oc1ccc(Cc2ccc(O)cc2)cc1`, for which the result in assay [1], in assay [2], in assay [3], in assay [4] and in assay [5] was inactive.

On to `Cc1cc(C(C)(C)c2ccc(O)c(C)c2)ccc1O`, for which the outcome in assay [1], in assay [2], in assay [3], in assay [4] and in assay [5] was inactive.

As for `Cc1cc(Cl)ccc1OC(C)C(=O)O` (stereo unspecified), the result in assay [1], in assay [2], in assay [3], in assay [4] and in assay [5] was inactive.

Take `CC1(C)[C@H](C(=O)O[C@H](C#N)c2cccc(Oc3ccccc3)c2)[C@@H]1/C=C(\Cl)C(F)(F)F`: the AC50 in assay [1] is 17.1 µM (active) and 14.2 µM (active); in assay [4], 0.0141 µM (active). Moreover, the outcome in assay [2], in assay [3], in assay [4] and in assay [5] was inactive.

`Cc1c([N+](=O)[O-])c(C)c([N+](=O)[O-])c(C(C)(C)C)c1[N+](=O)[O-]`: the outcome in assay [1], in assay [2], in assay [3], in assay [4] and in assay [5] was inactive.

As to `N#CCCC(Br)(C#N)CBr` (stereo unspecified), the AC50 in assay [1] was 11 µM (active); in assay [2] it was 25 µM (active); in assay [3] it was 0.914 µM (active); in assay [4] it was 26.4 µM (active). In assay [5], the result was inactive.

Consider `O=[N+]([O-])c1cccc2ccccc12`, for which the result in assay [1], in assay [2], in assay [3], in assay [4] and in assay [5] was inactive.

In the case of `c1ccc(-c2cccc(-c3ccccc3)c2)cc1`, the result in assay [1], in assay [2], in assay [3] and in assay [4] was inactive. Besides, in assay [5], the AC50 was 20 µM (active).

Turning to `CCC(C)(C#N)N=NC(C)(C#N)CC` (stereo unspecified), the outcome in assay [1], in assay [2], in assay [3], in assay [4] and in assay [5] was inactive.

With `O=[N+]([O-])c1ccc(Nc2ccccc2)cc1`, the outcome in assay [1], in assay [2], in assay [3], in assay [4] and in assay [5] was inactive.

Consider `CC(C)=CC1C(C(=O)OCc2cccc(Oc3ccccc3)c2)C1(C)C` (stereo unspecified), for which, in assay [1], the AC50 was 20 µM (active). Also, the outcome in assay [2], in assay [3], in assay [4] and in assay [5] was inactive.

For the compound `OC(Cc1ccccc1Cl)(Cn1[nH]cnc1=S)C1(Cl)CC1` (stereo unspecified), the outcome in assay [1], in assay [2] and in assay [3] was inactive. For the same compound, the AC50 in assay [4] is 34.5 µM (active); in assay [5], 12.3 µM (active).

For `O=S(=O)(c1ccc(Cl)cc1)c1cc(Cl)c(Cl)cc1Cl`, the AC50 in assay [1] was 20 µM (active). The outcome in assay [2], in assay [3], in assay [4] and in assay [5] was inactive.

For the compound `CC(C)(C)c1cc([N+](=O)[O-])cc(C(C)(C)C)c1O`, the AC50 in assay [1] was 20 µM (active); in assay [3], 0.396 µM (active); in assay [4], 0.016 µM (active). The result in assay [2] and in assay [5] was inactive.

Turning to `c1ccc2sc(SNC3CCCCC3)nc2c1`, the AC50 is 28.9 µM (active) in assay [1] and 6.46 µM (active) in assay [5]. The result in assay [2], in assay [3] and in assay [4] was inactive.

As to `Oc1cccc(-c2ccccc2)c1`, the outcome in assay [1], in assay [2], in assay [3], in assay [4] and in assay [5] was inactive.

Turning to `CCOP(=O)(OCC)SCCSCC`, the outcome in assay [1], in assay [2], in assay [3], in assay [4] and in assay [5] was inactive.

In the case of `CCCCCCCCCCCCN(C)C`, the outcome in assay [1], in assay [2], in assay [3], in assay [4] and in assay [5] was inactive.
